In PubChem BioAssay AID1220 (Sanford-Burnham Center for Chemical Genomics, 2008):
Hit rate of the full screen: of about 190,000 compounds, about 1,300 (0.68%) were called active. Rule as the data show it: active = inhibition above about 50%; inactive = the rest. What follows is part of a selection rich in actives, with near analogues and random picks from the rest.

Molecular target: Mannose-6-phosphate isomerase (Homo sapiens) (UniProt P34949)
Assay: human PMI inhibitors, high substrate, primary screen, biochemical, fluorescence intensity, high mannose 6-phosphate (AID 1220)
Conditions: recombinant PMI enzyme, coupled fluorescence intensity; at 20 µM; hits give high values

Chain of Mannose-6-phosphate isomerase (Homo sapiens) (P34949 whole entry, looked up): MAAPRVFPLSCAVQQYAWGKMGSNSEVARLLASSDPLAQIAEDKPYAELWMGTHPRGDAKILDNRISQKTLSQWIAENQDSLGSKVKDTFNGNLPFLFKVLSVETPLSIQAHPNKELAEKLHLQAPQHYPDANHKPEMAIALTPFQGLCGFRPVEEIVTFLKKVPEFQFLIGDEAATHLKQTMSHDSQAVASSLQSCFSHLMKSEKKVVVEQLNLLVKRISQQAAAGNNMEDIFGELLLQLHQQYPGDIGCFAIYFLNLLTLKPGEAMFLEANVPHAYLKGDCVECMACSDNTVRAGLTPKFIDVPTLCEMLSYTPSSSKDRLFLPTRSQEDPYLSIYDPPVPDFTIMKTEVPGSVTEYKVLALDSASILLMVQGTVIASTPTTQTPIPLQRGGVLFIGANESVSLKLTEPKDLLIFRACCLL

inhibition, inactive:
O=C(Nc1ccccc1Br)c1c(F)cccc1Cl -8.7%
CC(Sc1cccc[n+]1[O-])C(=O)Nc1ccc(Oc2ccccc2)cc1 (configuration not stated) 0%
C/C(CCc1ccco1)=N/NC(=O)CCC(=O)Nc1ccc(Br)cc1 7.1%
Cc1ccc(C(=O)Nc2ccc(C(=O)N3CCCCC3C)cc2)cc1 (configuration not stated) 1%
CC(C)CC(=O)NC(c1ccccc1Cl)c1c(O)ccc2ccccc12 (configuration not stated) 6.9%
CCc1ccc(S(=O)(=O)ON2C(=O)c3ccccc3C2=O)cc1 -11.4%
O=C(OCC(=O)N1CCCCC1)c1ccccc1SCC(=O)N1CCCCC1 -4%
CSCCNC(=O)c1ccc(OC2CCN(CCc3ccccc3)CC2)cc1 -9.3%
Clc1ncn(C23CC4CC(CC(C4)C2)C3)n1 -0.3%
CCc1ccccc1N1CC23C=CC(O2)C(C(=O)OCC(C)C)C3C1=O (configuration not stated) 7.8%
COc1ccc(C(=O)/C=C/c2ccccc2)c(O)c1 5.8%
Cc1oc(C(C)(C)C)c(CN2CCOCC2)c1C(=O)O -2.9%
O=c1cnnc(Nc2cccc(F)c2)[nH]1 -14.5%
CNC(=O)CN1C(=O)c2cccc3cccc1c23 -3.7%
O=C(COC(=O)c1cc(S(=O)(=O)N2CCOCC2)cs1)c1ccccc1 11.5%
CC(C)OC(=O)c1cc(NC(=S)Nc2ccc([N+](=O)[O-])cc2)cc(C(=O)OC(C)C)c1 4%
CCN1C(=O)/C(=C/C=C2/Sc3ccccc3N2CCO)SC1=S 8.4%
CCOC(=O)N1CCN(C(=S)Nc2cccc(C)c2C)CC1 8.4%
CN(CCC#N)C(=O)COc1ccc(Br)cc1Cl -5.3%
CC1=CC(C)(C)Nc2ccccc21 23.6%
Nc1cc(Cl)ccc1N1CCOCC1 -3.8%
Cc1cc(C)nc(NS(=O)(=O)c2ccc(Br)cc2)n1 -3.5%
Cc1cc(NC(=O)c2c(F)cccc2F)n(-c2nc3ccccc3[nH]2)n1 3%
Cc1cccc(NC(c2ccc(O)cc2)c2ccc3ccc(C)nc3c2O)n1 (configuration not stated) 8.7%
CCn1ncc(Br)c1C(=O)Nc1ccc2c(c1)OCCO2 0.3%
COc1ccccc1-c1cc2ccccc2[nH]1 4.7%
CCCCNC(=O)CCC(=O)Nc1ccc2nc(N3CCN(C)CC3)cc(C)c2c1 12%
Cn1ccnc1Sc1cc(NCCCO)c([N+](=O)[O-])c2nonc12 24.2%
CS(=O)(=O)N1CCN(c2ccc([N+](=O)[O-])c(SCc3ccco3)c2)CC1 43.6%
CCOC(=O)c1c(C)oc2c1c(C(c1ccncc1)N1CCOCC1)c(O)c1ccccc12 (configuration not stated) 10.8%
CC(C)C(c1nnnn1Cc1ccc(F)cc1)N1CCSCC1 (configuration not stated) 4.6%
CCOc1ccc(Br)cc1S(=O)(=O)Nc1ccccc1N1CCOCC1 -0.7%
COC(=O)CCCCC1SCC2NC(=O)NC21 (configuration not stated) -4.5%
CCSc1nnc(NC(=O)CSc2nc(CC)nc3c2c(=O)n(C)c(=O)n3C)s1 6.7%
CCN(CC)C(=O)Cn1cc(S(=O)(=O)CC(=O)NCCc2ccc(OC)c(OC)c2)c2ccccc21 20.4%
CCc1ccc(C=NC23CN4CN(CN(C4)C2)C3)s1 2%
C#CCOCCOCCOCCNc1nc(N2CCN(C(=O)[C@H](C)n3cc(CCCN=C(N)N)nn3)CC2)nc(N2CCN(C(=O)[C@H](Cc3ccc(O)cc3)n3cc(CCO)nn3)CC2)n1 -38%
NC(=O)c1cc2ccccc2o/c1=N/NC(=O)c1cccs1 2.2%
CC1CCCCC1N1CN=C(Nc2nc3ccccc3s2)NC1 (configuration not stated) 8.2%
O=C1S/C(=C/c2ccc(N3CCOCC3)o2)C(=O)N1Cc1c(F)cccc1Cl 5.6%
O=c1ccnc(NCCc2ccccc2)[nH]1 -1.8%
COc1ccc(-n2c(SCC(=O)Nc3nccs3)nc3c(c2=O)SCC3)cc1 11.9%
CCNC(=S)Nc1cc(OC)c(NC(=O)c2ccco2)cc1OC 33.9%
COc1cc(N2CCCC2)ccc1C=O 23%
CC1SC(c2ccc(Cl)cc2)NC1=O (configuration not stated) 7.4%
CCOC(=O)Cn1cc(/C=C/[N+](=O)[O-])c2ccccc21 8.7%
O=C(NCC1CCCO1)c1coc2nc3ccccc3nc12 (configuration not stated) -9.5%
COc1cc(OC)c(/C=N/NC(=O)c2ccncc2)cc1Br -19.4%
CC(=O)NC(CC(=O)NC12CC3CC(CC(C3)C1)C2)c1ccccc1 (configuration not stated) 1.3%
CC1(C)CC(=O)C(N=Nc2cc(Cl)c(Cl)c(Cl)c2)=C(O)C1 -3.4%
Cc1nc2ccc(NC(=O)N3CCCCC3)cc2nc1C 21.5%
CCOC(=O)/C(C#N)=C/c1ccc(SC)cc1 -6.5%
COc1cc(CN2CCN(c3ccccc3F)CC2)cc(OC)c1O 24.9%
Cc1c(Cc2ccccc2)sc(/N=C/c2c(O)ccc3ccccc23)c1C(N)=O 29.8%
CN(C(=O)c1ccccc1)c1ccc(OCC(=O)NC2CCS(=O)(=O)C2)cc1 (configuration not stated) 11.6%
COc1ccc(OCCNc2cc(N3CCOCC3)ccc2[N+](=O)[O-])cc1 5.4%
COc1ccccc1N=c1c2c([N+](=O)[O-])cc([N+](=O)[O-])cc2n(O)n1-c1ccccc1OC -1.7%
O=C(CNC(=O)C1COc2ccccc2O1)N/N=C\c1cccc(O)c1 (configuration not stated) -10.8%
CCC(CC)c1nnc(NC(=O)c2c(C)nn(Cc3ccccc3Cl)c2C)s1 3%
CCOC(=O)c1cnc(SC2CC(=O)N(c3ccccc3)C2=O)nc1N (configuration not stated) 0.1%
O=C(CNc1ccc2ccccc2c1)N/N=C/c1ccc([N+](=O)[O-])o1 46.2%
Cc1ccc(S(=O)(=O)c2c(N)n(CCCO)c3nc4ccccc4nc23)cc1 8.6%
Cc1cc(NCCCn2ccnc2)n2nc(-c3ccc(F)cc3)cc2n1 -14.3%
O=C(Cn1cnc2ccccc2c1=O)NCc1cccs1 36.2%
CSc1nc2c(cc1C#N)CCCCC2 -0.4%
CCNC(=S)Nc1ccc(Cl)c(C(F)(F)F)c1 7.2%
Cc1ccc(N2CCN(C(=O)c3cc(C(=O)c4ccccc4C)c[nH]3)CC2)c(C)c1 16.7%
COc1cccc(CNC(=O)c2nnn(-c3ccc(OC(F)(F)F)cc3)c2N)c1 -5.4%
Cc1ccc2nc(-c3ccccc3)c(CN3CCOCC3)n2c1 -1%
Cc1nnc(C)c2c(C)n(C(c3ccccc3)c3ccccc3)c(C)c12 8%
Cc1ccccc1NC(=S)N1CCN(C(=O)c2ccco2)CC1 5.1%
Cc1ccc(S(=O)(=O)/N=C2/C=C(C3C(=O)CC(C)(C)CC3=O)C(=O)c3ccccc32)cc1 -3.6%
Cc1cc(C)n2c(SCc3ccc(Cl)cc3Cl)nnc2n1 -3.9%
CC(=O)c1cccc(NC(=O)C(=O)Nc2cccc3ccccc23)c1 -6.5%
CCn1c(Cc2cccs2)nnc1SCC(=O)NC(C)(C)C -5.7%
COc1ccc(/C=C/C(=O)c2ccc(OC)cc2OC)cc1 2.1%
CSc1nc(O)c(C2OC(=O)c3ccccc32)c(=O)[nH]1 (configuration not stated) 8.9%
CCN1C(=O)C(F)(CC)C(=O)c2ccccc21 (configuration not stated) 4.2%
CC(=O)NC(Cc1ccccc1)c1ccc2c(c1)OCCCO2 (configuration not stated) 4.4%
COc1ccc(C2SCC(=O)N2c2c(C)n(C)n(-c3ccccc3)c2=O)cc1OC (configuration not stated) -1.7%
O=S(=O)(NC1CCCCC1Sc1ncccn1)c1ccc(Cl)cc1 (configuration not stated) -26%
Cc1ccc2cccc(OCC(=O)Nc3ccc4c(c3)OCO4)c2n1 15.2%
Cc1ccc(CN2CCN(Cc3cnc(C)[nH]3)CC2CCO)cc1 (configuration not stated) 2%
O=[N+]([O-])c1ccc(SCc2ccco2)cc1N1CCOCC1 1.4%
Cc1cc(N=Cc2cc(Cl)ccc2O)no1 14.2%
CCCCN(C)C(=O)c1cc2cc3cc(OC)ccc3nc2o1 16.4%
O=C(NCc1ccccc1)NC(O)C(Cl)(Cl)Cl (configuration not stated) 0.1%
CCCCNC(=O)c1ccc(N2CCC3(CC2)OCCO3)c([N+](=O)[O-])c1 2.4%

inhibition, active:
O=C(O)Cn1c2c(c3ccccc31)CCCC2 58.5%
CC(=O)OCCCNc1cc(Sc2ccc(Cl)cc2)c2nonc2c1[N+](=O)[O-] 56.3%
CC1(C)Cc2c(ccc3ccccc23)C2=C(C(=O)N3CCCC3)C(=O)C(=O)N21 56%
CC(=O)N1CCN(C2=Nc3cccc4cccc2c34)CC1 52.4%
CC(C)Cn1c(N)c(C(=O)NCC2CCCO2)c2nc3ccccc3nc21 (configuration not stated) 59.5%
CCOc1ccccc1NS(=O)(=O)c1c(C)noc1C 54.2%
O=C(Nc1ccc2nc(-c3ccccn3)c(-c3ccccn3)nc2c1)N1CCOCC1 62.6%
COC(=O)c1ccc(CC(=O)c2c(C)cc(O)cc2O)o1 50.8%
CCOC(=O)c1nn(-c2ccc(C)cc2)c(=O)c2c(N)scc12 61.7%
CCn1cc(C(=O)O)c(=O)c2cnc(N3CCN(C(=O)Nc4cccc5ccccc45)CC3)nc21 58.3%
Cn1ncc(N=Cc2c(O)ccc3ccccc23)c1C(=O)Nc1cccc(Cl)c1 64%
COc1ccc2nc(N3CCC(O)CC3)c(C#N)cc2c1 51.2%
CC1(C)CC(=O)C(C=Nc2ccc(NC3=C(C#N)C(=O)CC(C)(C)C3)cc2)=C(O)C1 60.4%
COc1ccc(S(=O)(=O)N=C2C=C(C)C(=O)C(C)=C2)cc1 61.5%
COc1ccc(CNCC(O)(c2ccc(Cl)cc2)c2ccc(Cl)cc2)cc1OC 55.1%
Cc1ccc(C2C(C#N)=C(N)Oc3c2sc2ccccc32)o1 (configuration not stated) 57.5%
O=C(O)C1Sc2[nH]c(=O)sc2C2c3cc(Cl)ccc3OC(=O)C12 (configuration not stated) 63.5%
CC(=O)c1ccc2cccc3c2c1N=CN3C 55.2%
COc1ccc(S(=O)(=O)Nc2cc(Sc3ncn[nH]3)c(O)c3ccccc23)cc1 72.4%
